In ChEMBL document CHEMBL4513146, “CO-ADD screening of Karazin Kharkiv National University (Ukraine) compounds”:
Potency and affinity values are given separately.

Legend:
[1] = system: Klebsiella pneumoniae; settings: Concentration 32 ug.mL-1;; ASSAY_TEST Inhibition of Bacterial Growth; detection method Absorption (OD600); MEDIA CAMHB; plate type 384well; NBS; CORNING #3640; time 18 hr
[2] = system: Candida albicans; settings: Concentration 32 ug.mL-1; ASSAY_TEST Inhibition of Fungal Growth; detection method Absorption (OD530)
[3] = system: Cryptococcus neoformans; settings: Concentration 32 ug.mL-1; ASSAY_TEST Inhibition of Fungal Growth; detection method Resazurin; Absorption (OD600-OD570); plate type 384well; NBS; CORNING #3640

| Structure (SMILES) | Inhibition [1] [%] | Inhibition [2] [%] | Inhibition [3] [%] |
| --- | --- | --- | --- |
| Cc1ccccc1CSc1nnc2c(=O)n(-c3ccc(F)c(F)c3)ccn12 | 9.65 | 4.14 | -9.1 |
| Cc1ccc(-c2ccc3nn(CC(=O)NCc4ccc(Cl)cc4)c(=O)n3n2)cc1C | 6.14 | 6.17 | -11 |
| CCC(Sc1nnc2c(=O)n(-c3ccc(F)cc3)ccn12)C(=O)Nc1cc(OC)cc(OC)c1 (centres undefined) | 12.14 | -0.61 | -13.06 |
| CCOc1ccc(-n2ccn3c(SCC(=O)c4ccc(F)cc4)nnc3c2=O)cc1 | 1.88 | 2.02 | -5.27 |
| Cc1cccc(C)c1NC(=O)Cn1nc2c(Sc3ccccc3)nccn2c1=O | -1.09 | 0.55 | -9.17 |
| O=C(Cn1nc2c(Oc3ccccc3)nccn2c1=O)Nc1ccc(Br)cc1F | -1.93 | 5.04 | -11.28 |
| CC(C)Sc1ccc2nn(CC(=O)Nc3ccc(F)cc3Cl)c(=O)n2n1 | 6.92 | 3.44 | -6.24 |
| Cc1ccc(-c2cc3c4nn(CC(=O)Nc5ccc(Cl)cc5)c(=O)n4ccn3n2)cc1C | -7.29 | 11.19 | -17.93 |
| Cc1nnc2c(SCC(=O)Nc3cccc(Br)c3)nc3ccccc3n12 | 10.33 | 5.04 | -3.71 |
| CCCCn1c(=O)c2sccc2n2c(CCC(=O)NCCC34CC5CC(CC(C5)C3)C4)nnc12 | 8.76 | -0.35 | -18.41 |
| COc1cccc(CNC(=O)CSc2nnc3ccc(C(=O)Nc4cccc(F)c4)cn23)c1 | -3.24 | 0.25 | -5.04 |
| CCOc1ccccc1NC(=O)Cn1nc2c(Sc3ccc(C)cc3C)nccn2c1=O | 5.52 | -0.73 | -9.54 |
| COc1cc(NC(=O)Cn2nc3c(N4CCCC4)nccn3c2=O)cc(OC)c1 | 0.81 | -1.46 | -4.76 |
| CCc1nnc2c(S(=O)(=O)N(Cc3ccc(F)cc3)c3cccc(Cl)c3)cccn12 | 0.19 | 5.46 | -7.67 |
| CCN(C(=O)CSc1nnc2c3cc(-c4ccc(OC)cc4)nn3ccn12)c1ccccc1 | 4.95 | 2.01 | -1.74 |
| O=C(Cn1nc2nc(Nc3ccc(F)cc3)ccn2c1=O)N1CCOCC1 | 14.5 | 2.63 | -13.19 |
| CCOC(=O)c1ccc(NC(=O)Cn2nc3ccc(Sc4ccccc4)nn3c2=O)cc1 | 5.75 | 4.06 | -9.53 |
| Cc1cc(C)cc(Nc2nc(C)cc3nn(CC(=O)Nc4cc(F)ccc4F)c(=O)n23)c1 | 17.33 | 4.37 | -7.31 |
| Cc1ccc(NC(=O)Cn2nc3cc(C)nc(Nc4ccc(F)c(C)c4)n3c2=O)cc1 | 11.85 | 7.21 | -5.79 |
| COc1cccc(CSc2nnc3c(=O)n(-c4ccccc4OC)ccn23)c1 | 6.64 | 1.36 | -5.34 |
| COc1ccc(-c2cc3c4nn(CC(=O)Nc5ccc(OC)cc5OC)c(=O)n4ccn3n2)cc1 | 12.55 | 0.69 | -8.54 |
| Cc1ccc(-n2ccn3c(=O)n(Cc4ccccc4F)nc3c2=O)cc1C | 7.33 | 0.26 | -12.8 |
| COc1cccc(CN(c2ccc(F)c(F)c2)S(=O)(=O)c2ccc3nnc(C)n3c2)c1 | 7.43 | 1.78 | -8.55 |
| COc1cccc(Sc2nc3ccccc3n3c(=O)n(CC(=O)N4CCCc5ccccc54)nc23)c1 | 2.78 | 0.71 | -20.75 |
| N#Cc1cccc(Cn2nc3ccc(S(=O)(=O)N4CCCCCC4)cn3c2=O)c1 | 8.88 | -0.26 | -9.97 |
| O=C(Cn1nc2c(N3CCOCC3)nccn2c1=O)NCc1ccc(C(F)(F)F)cc1 | 3.05 | 1.76 | -5.37 |
| COc1ccc(NC(=O)Cn2nc3c(Oc4cccc(F)c4)nccn3c2=O)cc1 | -11.98 | 4.65 | -6.95 |
| Cc1ccc(Oc2nccn3c(=O)n(CC(=O)Nc4ccc5c(c4)OCO5)nc23)cc1 | 3.22 | -1.46 | -8.87 |
